Test results from ChEMBL document CHEMBL3988442, “University of Dundee, Small-Polar-MMV Screening Library” (2021).
For some of these results: Entries with a potency or affinity are not part of this list.

Tests used:
Set-up in all cases: scale not given: direction of the effect not stated beside the values
[1] = molecular target: Protein translocase subunit SecA (Escherichia coli (strain K12)) (UniProt P10408); test: Assay to Identify E. coli SecA ATPase Inhibitors; format: functional; settings: 30 µM
[2] = molecular target: T1, Ubiquitin-activating enzyme e1, putative (Leishmania donovani (strain BPK282A1)) (UniProt E9BSI1); test: Leishmania donovani Ubiquitin Activating Enzyme (LdE1); format: functional; settings: 30 µM
T1 sequence (whole entry): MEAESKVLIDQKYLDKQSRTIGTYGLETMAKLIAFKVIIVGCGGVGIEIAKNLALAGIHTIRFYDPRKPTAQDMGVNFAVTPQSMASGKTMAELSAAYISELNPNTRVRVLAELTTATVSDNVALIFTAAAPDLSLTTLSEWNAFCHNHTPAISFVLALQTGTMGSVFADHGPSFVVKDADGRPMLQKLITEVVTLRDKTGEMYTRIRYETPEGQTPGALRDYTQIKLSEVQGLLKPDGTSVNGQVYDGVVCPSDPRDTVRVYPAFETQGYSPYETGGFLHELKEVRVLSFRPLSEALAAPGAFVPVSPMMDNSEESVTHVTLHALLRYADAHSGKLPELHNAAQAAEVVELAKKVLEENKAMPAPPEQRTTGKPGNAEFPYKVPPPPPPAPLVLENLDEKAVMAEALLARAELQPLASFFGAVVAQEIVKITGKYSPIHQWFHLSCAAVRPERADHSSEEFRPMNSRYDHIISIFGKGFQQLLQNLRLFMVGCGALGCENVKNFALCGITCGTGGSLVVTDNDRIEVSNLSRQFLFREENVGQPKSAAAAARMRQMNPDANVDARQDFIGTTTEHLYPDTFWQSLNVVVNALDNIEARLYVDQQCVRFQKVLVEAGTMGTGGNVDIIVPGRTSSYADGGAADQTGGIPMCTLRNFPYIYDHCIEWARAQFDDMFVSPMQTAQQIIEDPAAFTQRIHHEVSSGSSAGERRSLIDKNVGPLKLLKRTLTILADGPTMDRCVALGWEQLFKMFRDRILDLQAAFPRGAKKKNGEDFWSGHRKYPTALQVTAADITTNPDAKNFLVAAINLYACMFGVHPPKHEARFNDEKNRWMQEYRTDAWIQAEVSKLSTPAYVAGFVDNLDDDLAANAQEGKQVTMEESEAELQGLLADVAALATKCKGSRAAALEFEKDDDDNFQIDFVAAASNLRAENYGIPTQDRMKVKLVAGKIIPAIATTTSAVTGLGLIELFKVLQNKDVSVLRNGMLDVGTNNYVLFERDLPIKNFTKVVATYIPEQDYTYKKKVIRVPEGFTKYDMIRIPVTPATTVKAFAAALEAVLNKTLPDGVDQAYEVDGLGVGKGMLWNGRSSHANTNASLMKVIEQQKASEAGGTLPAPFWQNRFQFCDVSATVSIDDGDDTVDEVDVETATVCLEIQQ

[3] = molecular target: AMP-activated protein kinase, AMPK (Homo sapiens) (UniProt P54646+O43741+P54619+Q9UGJ0+Q9Y478+Q13131+Q9UGI9); test: AMP-dependent Kinase enzyme assay. An in vitro enzyme assay that detects ADP turnover that is directly proportional to AMPK activity. This uses naive AMPK that is activated during the assay with MK-8722; format: functional; settings: 30 µM
[4] = molecular target: Sialic acid-binding Ig-like lectin 9 (Homo sapiens) (UniProt Q9Y336); test: Hs-Siglec9 ALPHAscreen SOP 20170721; settings: 10 µM
Trypanosoma cruzi = test: Trypanosoma cruzi phosphomannomutase and mannose-1-phosphate guanylyltransferase assay; format: functional; settings: 10 µM
[5] = molecular target: T2, Arginase-2, mitochondrial (Homo sapiens) (UniProt P78540); test: in vitro enzyme assay to detect the production of urea directly proportional to the activity of Arginase II; format: functional; settings: 33.3 µM; also: in the data most compounds retested in dose-response had high values
T2 sequence (whole entry): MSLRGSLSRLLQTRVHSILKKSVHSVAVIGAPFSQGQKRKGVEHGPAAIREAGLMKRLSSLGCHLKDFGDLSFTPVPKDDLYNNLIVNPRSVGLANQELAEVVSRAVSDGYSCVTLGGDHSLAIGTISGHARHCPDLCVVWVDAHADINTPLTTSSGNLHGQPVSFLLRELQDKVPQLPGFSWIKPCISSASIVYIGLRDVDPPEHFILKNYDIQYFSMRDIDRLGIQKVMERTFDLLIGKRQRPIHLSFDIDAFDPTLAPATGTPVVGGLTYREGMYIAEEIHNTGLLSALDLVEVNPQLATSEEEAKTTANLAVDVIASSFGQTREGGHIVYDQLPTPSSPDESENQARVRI

[6] = molecular target: T3, Proteasome subunit beta (Trypanosoma cruzi) (UniProt O96673); test: Trypanosoma cruzi proteasome chymotrypsin-like activity (TcProtChymo) assay.; also: in the data most compounds retested in dose-response had high values; format: functional; settings: 9.37 µM
T3 sequence (whole entry): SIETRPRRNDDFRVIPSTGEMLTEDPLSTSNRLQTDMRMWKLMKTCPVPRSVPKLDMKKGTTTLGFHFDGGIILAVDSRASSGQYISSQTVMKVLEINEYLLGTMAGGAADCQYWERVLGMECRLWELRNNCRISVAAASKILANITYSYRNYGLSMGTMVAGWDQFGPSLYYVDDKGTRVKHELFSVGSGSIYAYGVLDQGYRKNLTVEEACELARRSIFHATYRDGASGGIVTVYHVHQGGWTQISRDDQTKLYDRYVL

Homo sapiens = species on record: Homo sapiens; test: To identify inhibition of the IFN signalling (Jak-Stat) pathway via expression of an eGFP reporter gene under the control of an IFN-stimulated response element (ISRE) containing MxA promoter.; format: functional; settings: 30 µM
[7] = molecular target: T4, Tyrosyl-tRNA synthetase, putative (Trypanosoma cruzi (strain CL Brener)) (UniProt Q4DSP6); test: Trypanosoma cruzi tyrosyl tRNA synthetase (TcYRS) _High Tyrosine SOP; format: functional; settings: 30 µM; also: in the data most compounds retested in dose-response had high values
T4 sequence (whole entry): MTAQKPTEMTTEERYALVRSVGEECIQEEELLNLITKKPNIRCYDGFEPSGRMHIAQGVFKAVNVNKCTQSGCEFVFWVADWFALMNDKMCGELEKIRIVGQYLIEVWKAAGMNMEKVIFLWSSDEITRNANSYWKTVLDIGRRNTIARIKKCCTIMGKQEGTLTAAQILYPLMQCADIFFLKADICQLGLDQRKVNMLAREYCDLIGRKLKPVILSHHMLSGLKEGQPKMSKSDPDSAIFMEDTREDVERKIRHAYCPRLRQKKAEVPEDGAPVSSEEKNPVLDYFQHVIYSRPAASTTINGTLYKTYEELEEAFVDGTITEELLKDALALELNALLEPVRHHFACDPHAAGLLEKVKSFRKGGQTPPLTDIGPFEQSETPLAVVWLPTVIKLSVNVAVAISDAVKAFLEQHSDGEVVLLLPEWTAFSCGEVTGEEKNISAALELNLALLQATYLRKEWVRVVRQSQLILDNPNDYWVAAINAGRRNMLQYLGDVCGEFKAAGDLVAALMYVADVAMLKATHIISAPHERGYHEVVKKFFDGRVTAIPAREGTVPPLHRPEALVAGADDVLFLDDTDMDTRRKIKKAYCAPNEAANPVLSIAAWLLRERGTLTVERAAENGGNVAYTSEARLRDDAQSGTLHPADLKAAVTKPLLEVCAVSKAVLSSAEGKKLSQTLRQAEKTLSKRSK

[8] = molecular target: T4, Tyrosyl-tRNA synthetase, putative (Trypanosoma cruzi (strain CL Brener)); test: Trypanosoma cruzi tyrosyl tRNA synthetase (TcYRS) SOP; format: functional; settings: 30 µM
[9] = molecular target: Chromo domain-containing protein 1 (Saccharomyces cerevisiae (strain ATCC 204508 / S288c) (Baker's yeast)) (UniProt P32657); test: ScCHD-1 Enzyme Inhibition Assay; format: functional; settings: 30 µM; also: in the data most compounds retested in dose-response had high values
Chain of Chromo domain-containing protein 1 (Saccharomyces cerevisiae (strain ATCC 204508 / S288c) (Baker's yeast)) (P32657 whole entry, the tested form may be a part): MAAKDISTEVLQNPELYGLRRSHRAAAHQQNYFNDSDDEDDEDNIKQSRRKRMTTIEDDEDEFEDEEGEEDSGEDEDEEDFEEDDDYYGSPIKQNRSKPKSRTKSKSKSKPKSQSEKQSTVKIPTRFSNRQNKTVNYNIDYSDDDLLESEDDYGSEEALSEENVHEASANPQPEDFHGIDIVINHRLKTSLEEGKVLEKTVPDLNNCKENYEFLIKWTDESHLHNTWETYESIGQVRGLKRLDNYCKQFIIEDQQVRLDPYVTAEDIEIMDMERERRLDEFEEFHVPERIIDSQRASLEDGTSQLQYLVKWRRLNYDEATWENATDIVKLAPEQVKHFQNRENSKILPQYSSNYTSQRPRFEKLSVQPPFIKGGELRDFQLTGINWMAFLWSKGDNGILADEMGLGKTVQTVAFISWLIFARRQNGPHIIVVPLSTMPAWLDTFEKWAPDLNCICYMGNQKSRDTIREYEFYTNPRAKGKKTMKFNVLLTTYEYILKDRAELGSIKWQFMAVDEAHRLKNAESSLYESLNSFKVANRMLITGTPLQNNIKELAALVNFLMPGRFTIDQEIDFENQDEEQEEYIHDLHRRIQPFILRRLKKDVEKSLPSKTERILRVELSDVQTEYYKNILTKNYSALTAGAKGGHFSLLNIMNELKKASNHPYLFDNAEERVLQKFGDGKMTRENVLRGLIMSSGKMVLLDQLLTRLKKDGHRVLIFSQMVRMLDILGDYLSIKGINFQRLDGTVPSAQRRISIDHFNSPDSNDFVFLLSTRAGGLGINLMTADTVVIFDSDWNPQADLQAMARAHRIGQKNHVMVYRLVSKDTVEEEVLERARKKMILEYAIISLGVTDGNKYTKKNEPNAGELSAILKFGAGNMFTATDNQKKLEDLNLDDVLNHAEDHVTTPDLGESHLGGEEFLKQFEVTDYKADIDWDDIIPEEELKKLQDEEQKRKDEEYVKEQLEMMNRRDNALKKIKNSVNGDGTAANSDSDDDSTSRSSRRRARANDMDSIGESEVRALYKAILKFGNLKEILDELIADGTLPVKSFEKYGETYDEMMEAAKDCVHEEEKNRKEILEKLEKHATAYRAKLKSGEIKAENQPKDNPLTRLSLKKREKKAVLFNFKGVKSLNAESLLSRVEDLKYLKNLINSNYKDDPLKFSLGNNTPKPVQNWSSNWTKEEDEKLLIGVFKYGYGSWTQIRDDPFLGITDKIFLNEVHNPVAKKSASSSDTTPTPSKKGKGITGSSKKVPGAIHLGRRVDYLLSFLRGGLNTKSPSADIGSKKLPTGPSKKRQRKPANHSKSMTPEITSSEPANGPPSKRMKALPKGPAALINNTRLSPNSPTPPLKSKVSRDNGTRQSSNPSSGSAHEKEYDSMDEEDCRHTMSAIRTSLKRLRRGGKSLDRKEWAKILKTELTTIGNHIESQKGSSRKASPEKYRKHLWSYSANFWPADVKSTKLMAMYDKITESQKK

Chain of Protein translocase subunit SecA (Escherichia coli (strain K12)) (P10408 whole entry): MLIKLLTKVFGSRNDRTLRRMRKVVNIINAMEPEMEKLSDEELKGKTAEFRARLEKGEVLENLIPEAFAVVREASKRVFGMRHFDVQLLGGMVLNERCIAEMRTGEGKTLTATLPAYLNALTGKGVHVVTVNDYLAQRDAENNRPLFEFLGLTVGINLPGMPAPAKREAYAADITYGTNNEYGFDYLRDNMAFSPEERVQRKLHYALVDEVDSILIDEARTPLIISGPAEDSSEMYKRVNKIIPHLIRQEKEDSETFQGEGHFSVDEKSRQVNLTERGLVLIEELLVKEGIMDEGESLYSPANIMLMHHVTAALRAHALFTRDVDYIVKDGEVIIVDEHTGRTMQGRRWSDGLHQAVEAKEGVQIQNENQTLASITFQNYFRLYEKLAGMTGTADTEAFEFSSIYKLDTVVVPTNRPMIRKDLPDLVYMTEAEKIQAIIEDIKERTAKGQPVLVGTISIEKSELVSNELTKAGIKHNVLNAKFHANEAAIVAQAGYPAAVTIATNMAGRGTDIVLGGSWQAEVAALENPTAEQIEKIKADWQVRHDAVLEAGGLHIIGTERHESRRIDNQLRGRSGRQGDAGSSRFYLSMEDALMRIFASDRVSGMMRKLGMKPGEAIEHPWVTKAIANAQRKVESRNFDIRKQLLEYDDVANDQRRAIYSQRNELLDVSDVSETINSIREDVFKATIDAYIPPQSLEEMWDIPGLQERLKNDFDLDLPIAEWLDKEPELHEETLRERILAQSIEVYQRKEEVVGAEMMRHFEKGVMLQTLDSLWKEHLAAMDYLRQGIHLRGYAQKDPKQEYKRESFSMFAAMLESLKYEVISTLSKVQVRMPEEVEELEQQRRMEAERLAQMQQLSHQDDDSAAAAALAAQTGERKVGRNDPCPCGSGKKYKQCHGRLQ
Chain of Sialic acid-binding Ig-like lectin 9 (Homo sapiens) (Q9Y336 whole entry): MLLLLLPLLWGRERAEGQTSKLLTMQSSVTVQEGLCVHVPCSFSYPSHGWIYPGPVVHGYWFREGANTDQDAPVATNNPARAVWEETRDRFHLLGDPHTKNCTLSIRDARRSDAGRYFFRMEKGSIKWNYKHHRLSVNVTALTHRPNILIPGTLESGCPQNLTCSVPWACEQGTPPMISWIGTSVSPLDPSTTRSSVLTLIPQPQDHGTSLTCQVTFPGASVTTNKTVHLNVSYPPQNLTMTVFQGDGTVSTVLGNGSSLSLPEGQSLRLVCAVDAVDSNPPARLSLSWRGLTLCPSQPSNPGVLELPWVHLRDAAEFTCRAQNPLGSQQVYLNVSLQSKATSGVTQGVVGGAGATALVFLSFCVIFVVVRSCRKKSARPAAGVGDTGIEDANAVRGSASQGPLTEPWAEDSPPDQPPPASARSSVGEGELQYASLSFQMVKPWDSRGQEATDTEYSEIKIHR

Structure (SMILES) | Percent Effect [1] | Percent Effect [2] | Percent Effect [3] | Percent Effect [4] | Percent Effect (Trypanosoma cruzi) | Percent Effect [5] | Percent Effect [6] | Percent Effect (Homo sapiens) | Percent Effect [7] | Percent Effect [8] | Percent Effect [9]
COc1ccc2c(c1)CN(Cc1nc3c(cnn3C)c(=O)[nH]1)CC2 | -1.51% | 15.2% | -8.08% | 0.541% | 0.85% | 2.66% | 7.45% | 8.47% | 4.43% | 21.5% | -7.47%
CN(Cc1ccncc1)CC(c1cccs1)N1CCOCC1 (stereo not given) | -5.66% | -29.7% | -4.64% | 13.6% | 8.63% | -2.03% | 5.57% | 19.6% | 5.94% | 13.4% | -2.66%
CC(C)Sc1nnc(CCNC(=O)OC(C)(C)C)o1 | 1.34% | 4% | -0.0572% | 0.92% | -8.45% | 0.176% | 12.2% | 32.6% | -2.12% | -12.8% | -10.5%
CN(CC1(O)CCCCC1)C1CCCN(Cc2noc(C3CC3)n2)C1 (stereo not given) | -0.786% | 26.3% | -8.18% | -11.1% | -3.46% | -1.08% | 10.9% | 10.4% | 4.43% | 13.6% | -3.04%
Cn1ccc(C(=O)NC2CCC23CCN(C(=O)N2CCCC2)CC3)c1 (stereo not given) | -3.06% | 16.2% | 3.04% | -9.67% | 3.42% | -6.05% | 19.2% | -7.3% | 6.49% | 15.4% | 1.18%
COc1ccc2cc(C(=O)N3CCCCC3Cn3cccn3)[nH]c2c1 (stereo not given) | -8.67% | 0% | 2.23% | 5.53% | -0.562% | 2.13% | 1.86% | 2.73% | 0% | 2.44% | -1.29%
COc1ccc(OC)c(CN2CCCCCC2c2cccs2)c1 (stereo not given) | -4.16% | -7.79% | -2.05% | -14.1% | 7.59% | 3.23% | 9.05% | 8.15% | -5.29% | -32% | -9.84%
Cc1ccc2c(c1)c(CNC(=O)C1CC(=O)N(C3CCCC3)C1)nn2C (stereo not given) | 1.21% | 0% | 4.01% | 6.8% | -7.34% | -1.43% | 21% | 10% | 3.7% | 0% | -5.94%
Cc1ccc(C(=O)O)cc1S(=O)(=O)Nc1nn(-c2ccccc2)cc1C | -5.95% | 2.74% | 9.77% | 0.854% | -5.09% | 0.455% | 17.6% | 17.3% | -10.8% | -17.5% | -5.76%
COCc1nn(C(C)C)c2c1CCN(Cc1ccc(C)s1)C2 | -2.06% | 2.74% | -1.91% | -1.63% | 0.198% | 5.99% | 7.62% | 1.17% | 2.08% | 3.7% | -2.29%
Cc1ccc(C)c(NC(=O)N(C)Cc2cnn(C)c2)c1 | -3.08% | 21.6% | -1.59% | -5.73% | -5.94% | -0.401% | 11.3% | 20.3% | 7.39% | 16.1% | -4.13%
Cc1nc(N2CCN(C)CC2)ncc1C(=O)N1CC(C)(C)C(C)(O)C1 (stereo not given) | -0.364% | 2.7% | 6.69% | -5.09% | -9.09% | -8.19% | 13% | 11.1% | 0% | -16.1% | 103%
OC(CN1CCCCCCC1)c1ccc(F)cc1 (stereo not given) | 0.984% | 10.5% | -3.76% | -5.28% | 7.33% | -1.15% | 15.4% | 11.7% | 7.35% | 19.5% | -11.6%
Cc1ccc(SCC(=O)NS(=O)(=O)c2ccc3c(c2)OCCO3)cc1 | -2.38% | -10.5% | 2.56% | -1.45% | 5.45% | -2.68% | 15% | 3.33% | -6.37% | -7.32% | -0.431%
Cc1nc(CC(=O)N2CCCN(c3ccc(C#N)cc3)CC2)cs1 | -2.43% | 0% | 5.74% | -0.961% | -5.55% | -4.73% | 14.5% | 2.28% | 2.13% | 5.2% | -1.52%
CCc1noc(CNc2ccc(F)cc2OCC2CC2)n1 | 0.992% | 18.9% | -7.79% | 18.2% | -1.54% | 7.14% | 9.83% | 10.8% | 1.59% | 12.2% | -3.79%
C[C@@H]1CN(C(=O)c2ccsc2)C[C@]12CCN(c1ccsc1)C2=O | -3.14% | 0% | 13.8% | -0.135% | -3.54% | -1.63% | 2.91% | 5.8% | 5.32% | 3.85% | 0.408%
COc1ccc(CCC(=O)NC2CCC(O)CC2)cc1OC (stereo not given) | -5.53% | 13.2% | -3.83% | 13% | -0.654% | -3.24% | 2.12% | 7.63% | 2.46% | 6.17% | -1.04%
Cc1cnc(N2CCC3(CCCN(c4ccc(C)nn4)C3)C2)nc1 (stereo not given) | 1.3% | 11% | 1.6% | 7.43% | -6.35% | -21.6% | 13.1% | 33.6% | 6.25% | 13.6% | -5.51%
Cc1cc(=O)[nH]c(CCNC(=O)C(c2ccc(F)cc2)N(C)C)n1 (stereo not given) | 6.03% | 11% | -3.97% | 1.73% | -5.75% | -14% | 13.3% | 26.9% | 10.4% | 11.1% | 0.214%
